Bioassay records as filed in PubChem BioAssay.
SMARCA2 activ = SMARCA2 (BRM) function activators, primary screen, cell-based, luminescence, high throughput. MG213 cells, MMTV-luciferase reporter, dexamethasone, overnight. activation, % at 9.1 µM. 370,000 compounds, 1% hits; in the data active means activation above about 7.8%;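 further: 0% = vehicle wells and 100% = reference activator wells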
esBAF inh = Bmi1 luciferase reporter increase in mESCs, primary screen, esBAF inhibitor project, mouse ES cells, Bmi1 luciferase knock-in, single point. 24 h; 100% = twice the neutral-well signal. reporter increase, % at 12.5 µM. 350,000 compounds, 2% hits. AID 602393, 2012; in the data active means activation above about 40%;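 further: 0% = median of the plate's neutral control wells and 100% = double that signal; a rise in the Bmi1 reporter signal indicates esBAF inhibition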
Wnt act = Wnt/beta-catenin pathway activators, primary screen, cell-based, plate reader, single point | AID 743398, 2014 | activation, % at 9.35 µM | 300,000 compounds, 1.2% hits | Wnt/beta-catenin reporter cell assay, activator; in the data active means activation above about 30%, passing the limit was not always enough;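 further: 0% = neutral control wells and 100% = positive control wells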
FGF22 binding = binders of human FGF22 protein, primary screen, FGF22 synaptogenesis inhibitor project, biophysical, thermal shift, single point | recombinant FGF22 thermal shift, SYPRO orange fluorescence; percent of sucrose octasulfate shift, DMSO zero | 340,000 compounds, 1.5% hits | Fibroblast growth factor 22 (Homo sapiens), Q9HCT0 | activity (Tm shift, normalised), % at 9.99 µM;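 active means mean Tm shift, scaled 0 neutral to 100 positive control, at about 1.3% or above, every replicate too, limit read from the data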
MITF act = activators of MITF-driven TRPM1 promoter reporter, primary screen, cell-based, SK-MEL-5, luciferase, single point | 300,000 compounds, 0.75% hits | activation, % at 12.5 µM | AID 588334, 2011 | SK-MEL-5 TRPM1-promoter luciferase, 24 h; % of positive control, neutral wells = 0;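 active means mean activation of at least 80% with every replicate also reaching 80%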;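 further: 0% = neutral control wells and 100% = parthenolide positive control wells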
MLL AF4-AF9 inh = inhibitors of AF4 peptide binding to AF9, primary screen, biochemical, AlphaScreen, biotin-AF4 peptide, FLAG-AF9, single point. Protein AF-9 (Homo sapiens), P42568. inhibition, % at 10 µM. 350,000 compounds, 0.47% hits. AID 651704, 2012;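 active means every replicate reaching a set inhibition limit, whatever the replicate mean, cut at about 25% in these data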;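 further: 0% = plate neutral control median and 100% = total signal loss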
Target sequence (P42568 whole entry, looked up): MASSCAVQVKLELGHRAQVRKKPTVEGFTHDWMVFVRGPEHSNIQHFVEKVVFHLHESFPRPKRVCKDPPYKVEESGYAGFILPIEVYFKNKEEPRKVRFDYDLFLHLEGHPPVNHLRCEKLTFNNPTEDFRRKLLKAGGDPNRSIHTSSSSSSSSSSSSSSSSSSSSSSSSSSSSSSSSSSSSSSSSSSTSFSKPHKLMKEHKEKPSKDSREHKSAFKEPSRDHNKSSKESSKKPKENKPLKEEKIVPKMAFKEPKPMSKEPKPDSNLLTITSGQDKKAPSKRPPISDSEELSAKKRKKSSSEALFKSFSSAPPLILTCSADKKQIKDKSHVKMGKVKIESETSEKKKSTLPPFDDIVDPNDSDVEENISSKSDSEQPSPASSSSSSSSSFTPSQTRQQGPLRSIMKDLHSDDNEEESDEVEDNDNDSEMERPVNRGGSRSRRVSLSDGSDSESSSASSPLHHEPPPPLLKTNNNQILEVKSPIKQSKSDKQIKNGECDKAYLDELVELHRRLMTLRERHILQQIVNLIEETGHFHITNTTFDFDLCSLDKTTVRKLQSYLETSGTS
SMARCA2 act conf = SMARCA2 (BRM) function activators, confirmation, cell-based, luminescence, triplicate. AID 652260, 2013. activation, % at 9.1 µM. 3,500 compounds, 30% hits. MG213 cells, MMTV-luciferase with dexamethasone, overnight; MG213 cells expressing E1A, Rb sequestered; DMSO wells 0%, reference activator 100%. shares compounds with SMARCA2 activ;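 active means activation above its plate's cutoff, the mean activation of tested wells plus 3 SD, cut at about 7.9% in these data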
VP16 Luc act = GAL4-VP16 luciferase reporter activation, counter-screen for SMARCA2 (BRM) activator project, cell-based, pG5luc, luminescence, high throughput | shares compounds with SMARCA2 activ | HEK293 GAL4-VP16 pG5luc reporter; scaled: DMSO wells 0%, SAHA wells 100% | activation, % at 9.1 µM | 3,500 compounds, 41% hits;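 active means activation above the solvent-only control well mean plus 3 SD, averaged across control plates, cut at about 5.2% in these data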
The depositor's hits bear a star; ? = inconclusive; nt = no result shown. In the library only some 4.3% were active in any assay of this set; here they are far more common.

SMILES	SMARCA2 activ	esBAF inh	Wnt act	FGF22 binding	MITF act	MLL AF4-AF9 inh	SMARCA2 act conf	VP16 Luc act
O=C(NCCOC(=O)c1ccc([N+](=O)[O-])cc1)c1cccnc1	-4	3	11	1	-6	-1	nt	nt
COc1ccc(NC(=O)CN(C)C(=O)C2CC(=O)N(CCc3ccc(OC)c(OC)c3)C2)cc1 (stereo not drawn)	-2	4	0	0	3	-1	nt	nt
COc1ccc(-c2cc3ccc(OCc4nn[nH]n4)cc3oc2=O)cc1OC	6	-9	-2	nt	nt	nt	nt	nt
C[C@H](CO)N1C[C@H](C)[C@H](CN(C)S(=O)(=O)c2cn(C)cn2)Oc2ccc(NC(=O)CCC(F)(F)F)cc2C1=O	nt	1	nt	0	nt	-8	nt	nt
COc1ccc(S[C@]2(C(=O)N3CCCC3)CC(=O)N(c3ccc4c(ccn4C)c3)[C@@H]2c2ccc(OC)cc2)cc1	-4	nt	nt	nt	nt	nt	nt	nt
N#Cc1ccccc1OCC(=O)Nc1ccc(S(=O)(=O)N2CCOCC2)cc1	9.6*	-1	-7	nt	19	-3	2	1
C/C(=N\NC(=O)c1nn(C)cc1Cl)c1ccncc1	9.5*	nt	3	nt	0	nt	0	-1
COc1ccc(Nc2c(-c3cc4ccccc4o3)nc3nc(C)cc(C)n23)cc1	8.6*	nt	15	0	nt	4	0	2
Cn1c2ccccc2c2nnc(SCCN3CCOCC3)nc21	10*	6	-1	0	-4	0	0	2
CC(=O)c1ccc(NC(=S)NCCc2cccc(Cl)c2)cc1	8.0*	nt	-1	0	77	3	5	11*
Cn1cccc1C(=O)OCC(=O)Nc1ccc2c(c1)OCO2	-2	nt	7	0	1	-8	nt	nt
COC(=O)c1ccccc1NC(=O)Nc1ccc(C(=O)N2CCCC2)cc1	6	-2	-3	nt	nt	nt	nt	nt
COc1ccc2nc(NC(=O)Nc3ccccc3OC)sc2c1	12*	nt	12	0	32	0	6	10*
COC(=O)c1cc2ccsc2n1Cc1nc(-c2cccc(Cl)c2)oc1C	12*	-8	-7	0	-2	4	-6	0
O=C(Nc1cccc(F)c1)N1CCC(c2ccccc2)CC1	4	40	7	0	66	-29	nt	nt
Cc1ccc(OCc2cc(C(=O)N3CCN(c4ccccc4)CC3)no2)cc1C	13*	?	36*	0	83*	0	6	6.4*
O=C(c1ccc(F)cc1)c1cc2ccccc2o1	11*	64*	65*	nt	?	nt	8	7.4*
Cc1cc(C)nc(Nc2ccccc2F)n1	-1	14	1	0	nt	-1	nt	nt
CC(C)CCNC(=O)C(=O)Nc1ccccc1	9.1*	?	19	0	78	-1	6	7.2*
COc1ccc(C2/C(=C(/O)c3ccccc3)C(=O)C(=O)N2c2ccccn2)cc1 (stereo not drawn)	10*	5	4	0	4	-3	4	1
Cc1ccc(/C=C/c2nnc(-c3cccc(C)c3)o2)cc1	9.3*	53*	17	0	7	5	2	1
CCN1C(=O)/C(=C2\C=Cc3cc(C)ccc3N2CC)OC1=S	-2	3	nt	nt	3	nt	nt	nt
COc1ccccc1NC(=O)N1CC(=O)N2[C@H](CO)[C@H](c3ccc(-c4ccc(F)cc4)cc3)[C@@H]2C1	nt	nt	nt	nt	nt	3	nt	nt
Cc1ccc(NC(=O)c2ccc([N+](=O)[O-])cc2Cl)nc1	9.1*	nt	12	0	44	-2	6	9.7*
CCOc1cc(C(=O)NC(=S)Nc2nc(C)cc(C)n2)cc(OCC)c1OCC	5	-3	-2	0	-3	0	nt	nt
SMILES	SMARCA2 activ	esBAF inh	Wnt act	FGF22 binding	MITF act	MLL AF4-AF9 inh	SMARCA2 act conf	VP16 Luc act
COc1ccc(C(=O)OCC(=O)Nc2ccc(F)c(F)c2F)cc1OC	10*	1	-3	nt	-10	nt	1	-1
NS(=O)(=O)c1ccc(CCNC(=O)CN2CCN(c3ccccc3F)CC2)cc1	-5	nt	-2	0	4	2	nt	nt
Oc1cccc(-n2nnnc2SCc2ccccc2F)c1	-3	17	0	0	5	1	nt	nt
COc1ccc(C(O)c2nc(-c3ccc(N(C)C)cc3)cs2)cc1 (stereo not drawn)	-1	?	7	0	nt	9	nt	nt
Cc1ccc(C(=O)/C=C2\NCCNC2=O)cc1	12*	nt	nt	nt	34	nt	12*	15*
C/C(=N\NC(=O)c1ccc2c(c1)OCO2)c1ccc(NC(=O)CCCC(=O)O)cc1	8.3*	4	0	0	15	1	-5	1
Cc1nc2ccc(Cl)cc2nc(C)/c1=N\O	8.1*	20	nt	nt	15	nt	9.7*	8.7*
COCCNC(=O)C[C@@H]1CC[C@@H]2[C@H](COC[C@@H](O)CN2C(=O)Nc2ccccc2OC)O1	nt	-4	nt	0	nt	-3	nt	nt
O=C(Nc1ccc(Cl)c(-c2nc3ccccc3[nH]2)c1)c1ccc2c(c1)OCO2	2	nt	0	nt	7	nt	nt	nt
COC(=O)/C(=C1/Oc2cc(C)oc(=O)c2S1)C(F)(F)F	9.1*	-35	-11	0	-90	0	-16	3
Cc1ccccc1S(=O)(=O)N1CCCCN2[C@H](CO)[C@H](c3ccc(-c4ccccc4)cc3)[C@H]2C1	nt	nt	nt	0	nt	0	nt	nt
Cn1c(/C=C/c2ccccc2)nc2ccccc21	8.9*	nt	-4	0	-49	10	5	7.8*
